What was measured:
Test in all cases: HT-SELEX; 20 mM HEPES pH 7, 140 mM KCl, 5 mM NaCl, 1 mM K2HPO4, 2 mM MgSO4, 100 uM EGTA, ZnSO4, 0.1% Tween20; room temperature, 1 h; high values mean tight binding
Details in all cases: protein: ivt; tags: eGFP (N-terminal); dsDNA, one strand shown
ZNF721 full-length = ZNF721 full-length (Homo sapiens, UniProt Q8TF20-2 1-923)
How it was run: (§1)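 The binding signal is a relative k-mer count in selected reads, and higher values mean tighter binding. To obtain these reads, bead-bound tagged transcription factor (full-length or DNA-binding-domain fragment, produced in HEK293 lysate or cell-free extract) was mixed with a randomized 40-base DNA library for 1 h at room temperature in low-stringency HEPES/KCl buffer with Tween20. Bound DNA was recovered by washing and heat elution, PCR-amplified through successive cycles and sequenced on Illumina (~3 million 60 bp reads per sample).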

ZNF721 DBD1 = ZNF721 DBD1 (Homo sapiens, UniProt Q8TF20-2 29-461)
Chain of ZNF721 DBD1 (Q8TF20 17-449): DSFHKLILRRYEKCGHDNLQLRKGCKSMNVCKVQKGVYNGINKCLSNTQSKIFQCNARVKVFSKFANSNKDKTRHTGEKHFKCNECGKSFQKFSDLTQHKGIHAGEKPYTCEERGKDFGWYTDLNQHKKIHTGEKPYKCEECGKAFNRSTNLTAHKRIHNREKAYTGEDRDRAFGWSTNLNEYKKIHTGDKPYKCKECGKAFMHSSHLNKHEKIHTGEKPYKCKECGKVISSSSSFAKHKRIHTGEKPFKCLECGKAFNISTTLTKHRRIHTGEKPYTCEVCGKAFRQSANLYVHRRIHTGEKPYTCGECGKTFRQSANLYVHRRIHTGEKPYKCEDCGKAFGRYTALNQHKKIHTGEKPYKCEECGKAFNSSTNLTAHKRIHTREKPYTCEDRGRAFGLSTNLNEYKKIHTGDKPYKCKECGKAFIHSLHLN
How it was run: as §1

ZNF721 DBD2 = ZNF721 DBD2 (Homo sapiens, UniProt Q8TF20-2 395-923)
Chain of ZNF721 DBD2 (Q8TF20 383-911): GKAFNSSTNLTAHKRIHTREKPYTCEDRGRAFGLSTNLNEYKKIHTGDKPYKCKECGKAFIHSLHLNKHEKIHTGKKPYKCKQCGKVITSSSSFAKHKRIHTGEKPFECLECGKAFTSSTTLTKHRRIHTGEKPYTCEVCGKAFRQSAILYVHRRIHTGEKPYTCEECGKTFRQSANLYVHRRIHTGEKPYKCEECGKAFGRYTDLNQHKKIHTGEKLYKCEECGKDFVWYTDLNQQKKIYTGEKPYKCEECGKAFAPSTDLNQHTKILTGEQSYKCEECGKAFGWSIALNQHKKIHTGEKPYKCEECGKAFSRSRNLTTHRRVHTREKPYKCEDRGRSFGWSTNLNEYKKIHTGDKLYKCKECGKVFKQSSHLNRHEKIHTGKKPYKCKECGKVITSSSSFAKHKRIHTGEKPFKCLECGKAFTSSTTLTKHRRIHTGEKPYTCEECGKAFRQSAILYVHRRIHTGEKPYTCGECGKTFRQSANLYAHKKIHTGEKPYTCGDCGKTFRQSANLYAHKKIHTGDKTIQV
How it was run: as §1

Chain of ZNF721 full-length (Q8TF20 other isoform, or with tags, fused parts or gaps): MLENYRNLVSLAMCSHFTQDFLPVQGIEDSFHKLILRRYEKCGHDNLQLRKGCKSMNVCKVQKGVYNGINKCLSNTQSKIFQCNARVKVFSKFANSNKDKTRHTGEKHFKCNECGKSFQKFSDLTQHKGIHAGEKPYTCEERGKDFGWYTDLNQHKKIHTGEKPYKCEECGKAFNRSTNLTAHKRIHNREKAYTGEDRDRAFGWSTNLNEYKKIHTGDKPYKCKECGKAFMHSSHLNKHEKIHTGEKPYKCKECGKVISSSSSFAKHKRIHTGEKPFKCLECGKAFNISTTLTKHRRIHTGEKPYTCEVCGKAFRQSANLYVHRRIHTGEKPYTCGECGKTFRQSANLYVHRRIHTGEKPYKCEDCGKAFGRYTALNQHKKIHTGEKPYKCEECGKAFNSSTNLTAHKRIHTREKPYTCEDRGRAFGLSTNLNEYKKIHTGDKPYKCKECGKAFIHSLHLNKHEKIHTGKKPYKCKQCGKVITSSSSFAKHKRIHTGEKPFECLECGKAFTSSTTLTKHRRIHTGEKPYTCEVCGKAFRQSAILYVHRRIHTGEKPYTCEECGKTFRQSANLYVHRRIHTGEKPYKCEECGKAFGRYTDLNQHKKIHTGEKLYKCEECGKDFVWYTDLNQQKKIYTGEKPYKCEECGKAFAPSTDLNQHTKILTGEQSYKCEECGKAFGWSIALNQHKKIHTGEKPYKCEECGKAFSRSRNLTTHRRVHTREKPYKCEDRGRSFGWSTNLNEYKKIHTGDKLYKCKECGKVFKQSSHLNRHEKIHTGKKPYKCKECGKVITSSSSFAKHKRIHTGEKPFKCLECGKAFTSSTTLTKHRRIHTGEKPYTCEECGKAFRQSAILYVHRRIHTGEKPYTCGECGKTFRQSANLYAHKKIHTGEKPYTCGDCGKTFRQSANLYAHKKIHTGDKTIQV

| Sequence | binding signal (ZNF721 full-length) [relative 10-mer count] | binding signal (ZNF721 DBD1) [relative 10-mer count] | binding signal (ZNF721 DBD2) [relative 10-mer count] |
| --- | --- | --- | --- |
| CCAAAAAAAG | 0.124 | 0.00812 | 0.0564 |
| GAAAAAAGCA | 0.344 | 0.0533 | 0.15 |
| AAAAGCTGCC | 0.103 | 0.0372 | 0.00108 |
| CCTTCCCCCC | 0.104 | 0.00472 | 0.00264 |
| CCCCCCATCC | 0.15 | 0.00509 | 0.00419 |
| CACCCACCGC | 0.103 | 0.00463 | 0.00455 |
| CCCCCACCCA | 0.256 | 0.00931 | 0.00348 |
| CCCTCCCACC | 0.265 | 0.0161 | 0.00755 |
| AGCGTATCCA | 0.221 | 0.0368 | 0.31 |
| CCCCCTTCCC | 0.122 | 0.00537 | 0.00264 |
| CCCCCTCCTC | 0.116 | 0.00459 | 0.00395 |
| GCCCCCTCCC | 0.134 | 0.00633 | 0.00384 |
| CCCCCACTCC | 0.14 | 0.00665 | 0.00288 |
| CCCCTCCACC | 0.274 | 0.0117 | 0.00851 |
| AAAAAGCATA | 0.182 | 0.0303 | 0.0372 |
| GGAGGGGGGA | 0.131 | 0.00601 | 0.00336 |
| ACCCCACCCC | 0.277 | 0.0101 | 0.00324 |
| GGGGCGGGGA | 0.131 | 0.00633 | 0.00264 |
| ACAAAAAACA | 0.143 | 0.00197 | 0.172 |
| CCACCCCGAC | 0.136 | 0.00404 | 0.0024 |
| CTTCATACTC | 0.167 | 0.271 | 0.00132 |
| CCCACCCCCG | 0.214 | 0.00771 | 0.00264 |
| CACCCACCCC | 0.325 | 0.0153 | 0.003 |
| CCGCCACCCA | 0.107 | 0.00523 | 0.00276 |
| GACCCACCCC | 0.124 | 0.00427 | 0.0018 |
| CCTCCCCCCA | 0.18 | 0.00761 | 0.0036 |
| CCCATCCCCA | 0.106 | 0.00472 | 0.00551 |
| AAAAAAAGCA | 0.612 | 0.037 | 0.246 |
| CGAAAAAAGC | 0.221 | 0.0584 | 0.0645 |
| CAACCACCCC | 0.13 | 0.00486 | 0.00252 |

Source: paper PMC13541613, “GHT-SELEX demonstrates unexpectedly high intrinsic sequence specificity and complex DNA binding of many human transcription factors”
